In general, Inhibition refers to the share of the control response that was lost under treatment. Lower therefore signals a weak effect.

Structures are written as SMILES.

This assay deals with Plasmodium falciparum. Put plainly: GSK_TCMDC: Inhibition of Plasmodium falciparum 3D7 in whole red blood cells, using parasite LDH activity as an index of growth. Test compounds present at 2uM. Type of assay: functional.
`Cc1cc(N[C@@H](Cc2ccccc2)C(=O)NCc2cccc(F)c2)nc(NCCCOC(C)C)n1.O=C(O)C(F)(F)F` came in with an Inhibition of 100%.
Take `CN1CCC(OC(=O)c2cc3cc(-c4ccccc4)ccc3n2S(=O)(=O)c2ccccc2)CC1.Cl`: the Inhibition is listed as 88%.
For `CCCCCC(=O)N1CCOC(CCN2CCc3c(c4ccccc4n3C)C2)(c2ccc(Cl)c(Cl)c2)C1` (stereo not given) the value was 95%; for `COc1ccc2nccc([C@@H](O)CN3CCC(NCc4cc5c(cc4F)SCC(=O)N5)CC3)c2n1`, 96%; for `O=c1cc(NCCCNCc2ccc3c(c2)OC(F)(F)O3)[nH]c2ccccc12`, 100%.
Consider `CCN(C)c1cc(C(=O)N[C@@H](Cc2ccccc2)[C@H](O)CNC(C)(C)c2cccc(OC)c2)cc(N2CCCC2=O)c1`, for which the Inhibition turned out to be 100%.
In the case of `Cn1nccc1C(=O)NCCNCc1ccc(-c2ccc(-c3nc4cc(F)ccc4[nH]3)cc2)cc1.O=C(O)C(F)(F)F`, the Inhibition is given as 100%.
`O=C(/C=C/c1ccc(I)cc1)NCCCCCN1CCC(c2c[nH]c3ccc(O)cc23)CC1` displayed an Inhibition of 97%.
As for `Cc1cc(N/N=C/c2cccc([N+](=O)[O-])c2)c2ccc(F)cc2n1`, the Inhibition came to 100%.
As for `CCc1ccc(NC(=O)N(CCCN2CCN(C)CC2)Cc2csc(-c3ccc(CNCc4ccccc4)cc3)n2)cc1.O=C(O)C(F)(F)F`, the Inhibition worked out at 99%.
As for `COc1ccc(-c2nc(NC(=O)Cc3cccc(OC)c3)sc2C)cc1`, the Inhibition is given as 100%.
As to `Cc1nc(-c2nc(NCc3ccncc3)ncc2-c2ccsc2)sc1C`, the Inhibition is 91%.
Turning to `CCN(CCCN1CCCCC1)c1cc(C)nc(Nc2ccc(C)cc2Br)n1.O=C(O)C(F)(F)F`, the Inhibition is given as 95%.
In the case of `Cc1cccc2nc(-c3ccc(-c4ccc(CNCc5cccc(N)c5)cc4)cc3)[nH]c12.O=C(O)C(F)(F)F`, the Inhibition was found to be 100%.
In turn, `CC(=O)N1N=C(c2ccc(F)cc2)Sc2c1nc(-c1ccccc1)n2C(C)=O` had an Inhibition of 99%.
`COc1cc2nc(NC3CCN(Cc4ccccc4)CC3)nc(N)c2cc1OC` yielded an Inhibition of 100%.
As to `CCN(CCCN1CCCC1)c1cc(C)nc(Nc2ccc(Cl)cc2)n1.O=C(O)C(=O)O`, the Inhibition was 100%.
Take `COc1ccc2sc(CNCCCNc3cc(=O)c4ccccc4[nH]3)c(Cl)c2c1.Cl`: the Inhibition worked out at 85%.
The compound `Cc1cc(-c2ccc(CNCc3ccc(F)cc3)cc2)ccc1S(=O)(=O)NCCN1CCCC1.O=C(O)C(F)(F)F` displayed an Inhibition of 100%.
`COc1ccc(Nc2nc(N/N=C/c3cc(Br)ccc3O)nc(Nc3ccc([N+](=O)[O-])cc3)n2)cc1`: the Inhibition is given as 97%.
`CCNS(=O)(=O)c1ccc(Oc2ccc([N+](=O)[O-])cc2)cc1` yielded an Inhibition of 94%.
`Cc1cc(N2C(N)=NC(N)=NC2(C)C)ccc1Cl.Cl` displayed an Inhibition of 95%.
The compound `Cc1cccc2nc(-c3cccc(-c4ccc(NC(=O)NCc5cccc(F)c5)cc4)c3)[nH]c12` returned an Inhibition of 100%.
`CC(=O)O.CC(C)c1ccc(C2CCN(CCCCNC(=O)c3ccc(NC(=O)c4ccc(C(F)(F)F)cc4)cc3)CC2)c(O)c1` yielded an Inhibition of 99%.
Consider `COc1ccc2ncc(F)c(CCN3CC(O)C(CNCc4ccc5oc(=O)ccc5c4)C3)c2n1.Cl` (stereo not given), for which the Inhibition came to 89%.
`CC(CN(C)C)C(=O)Nc1cccc(-c2ccc(-c3nc4cc(C(F)(F)F)ccc4[nH]3)cc2)c1` (stereo not given) gave an Inhibition of 99%.
The compound `O=C1OC(c2ccccc2)(c2ccccc2)CN1C1CCN(Cc2ccc(O)c(Cl)c2)C1` (stereo not given) showed an Inhibition of 100%.
Compound `CC(C)N1CCN(c2ccc(OCCCCN3CCN(c4cccc(Cl)c4Cl)CC3)cc2Cl)CC1.Cl` registered an Inhibition of 89%.
As for `Br.CC(C)(C)c1ccc(OCCCON2C(=N)N=C(N)NC2(C)C)c(C(C)(C)C)c1`, the figure is 93%.
For `C[C@@H](Oc1cc(-n2cnc3ccc(NC(=O)CCN4CCCCC4)cc32)sc1C(N)=O)c1ccccc1Cl` the value was 100%; for `O=C(Cc1cccc(Cl)c1)Nc1cccc(-c2c[nH]c3nc(Nc4cccc(O)c4)ncc23)c1.O=C(O)C(F)(F)F`, 100%; for `Cl.O=S(=O)(c1ccc(OCc2ccc(Cl)cc2)cc1)c1cc2c(c(-c3ccc(F)cc3)c1)CCN(CC1CC1)CC2`, 84%.
`Cc1ccc2[nH]c3c(NCCCN4CCOCC4)ncnc3c2c1` yielded an Inhibition of 100%.
For `O=C(NCCc1ccccc1)N(Cc1cccc(-c2ccc(CNCCc3ccccc3)cc2)c1)C1CCN(Cc2ccccc2)CC1.O=C(O)C(F)(F)F` the value was 90%; for `O=C(/C=C/c1ccc(Cl)c(Cl)c1)NCCCCCN1CC[C@H](NC(=O)Nc2ccc(Oc3ccccc3)cc2)C1`, 100%; for `Cc1cc(NCCC(=O)Nc2ccccc2)nc(NCCc2ccccc2)n1.O=C(O)C(F)(F)F`, 99%.
For `Cl.N#CCc1ccc(Nc2nccc(Nc3ccc(Oc4ccccc4)cc3)n2)cc1` the value was 98%; for `O=C(O)C(F)(F)F.O=[N+]([O-])c1cccc(CNCC2CCN(Cc3ccc(Cl)c(Cl)c3)CC2)c1`, 100%; for `COc1cc(C(=O)N2COCC(CCCN3CCC(N4CCCC4)CC3)(c3ccc(Cl)c(Cl)c3)C2)cc(OC)c1OC` (stereo not given), 95%.
For the compound `CC1CCCN1Cc1cccc(-c2ccc(C(=O)NCCOc3ccccc3)s2)c1.O=C(O)C(F)(F)F` (stereo not given), the Inhibition is 83%.

Values taken from ChEMBL document CHEMBL1157539, “Thousands of chemical starting points for antimalarial lead identification” (Nature, 2010).
